Measured values published in ChEMBL document CHEMBL3988442, “University of Dundee, Small-Polar-MMV Screening Library” (2021).
The whole screen tested about 69,000 compounds, of which about 950 (1.4%) showed an effect of 50% or more. The sample holds strong results, similar compounds and a random draw of the others, so the mix is not that of the screen.

test system: Mycobacterium tuberculosis; assay: Cornell M. t heat shock assay; assay type: functional, organism-based; design: dose or concentration left out as unconfirmed; also: in the data most compounds retested in dose-response had high values

SMILES	Percent Effect [%]
Cc1cc(C)n(-c2ccc(NCCNS(=O)(=O)c3ccccc3)nn2)n1	7.275
CN(C)CCN1CCCC12CCN(C(=O)c1cccnc1)CC2.O=C(O)C(F)(F)F.O=C(O)C(F)(F)F	-6.366
CCN(CC)CCn1c(=O)oc2ccccc21.Cl	76.75
COCCN1CCN(CCCS(C)(=O)=O)CC1C (stereo unspecified)	-16.37
CN1CCCCC1c1ncc2c(n1)CCN(Cc1ccc(F)cc1)C2 (stereo unspecified)	35.62
CN1CCN(Cn2nc(-c3cccs3)ccc2=O)CC1	6.699
CC(C)Oc1ncnc2c1CCN(Cc1ccco1)CC2.O=C(O)C(F)(F)F	-23.01
O=C(O)C1(Oc2ccc(Cl)cc2)CCN(C2CCOCC2)CC1	51.75
Cc1ccc(N2CCCC(c3[nH]ncc3Cc3ccccc3)C2)nn1 (stereo unspecified)	8.561
CSc1ccc(CNC2CCN(CCc3ccncc3)CC2)cc1	5.943
CCn1cc(CNc2ccc(Br)c(OC)c2)cn1	-14.65
CC(C)n1cc(N2Cc3nc(N4CCOCC4)ncc3C2=O)cn1	-21.77
Cc1cnc(C(=O)N2CCN(C(=O)C(C)C)[C@@H]3CS(=O)(=O)C[C@@H]32)cn1	4.224
O=C(NC1CC1)C1=CC2(CCN(CC3CC3)CC2)c2ccccc21.O=C(O)C(F)(F)F	-12.48
Cc1cc2n(n1)CC(CNC1CCN(Cc3ccccc3C)CC1)CN2 (stereo unspecified)	13.82
Fc1cnc(N2CCO[C@H]3[C@H](OCC4CCOCC4)CC[C@@H]32)nc1.O=C(O)C(F)(F)F	47.96
Cc1c[nH]nc1C1CCCN1Cc1ncc[nH]1.O=CO (stereo unspecified)	-1.504
O=C(O)C(F)(F)F.O=C(O)C(F)(F)F.c1cncc(-c2ncnc3c2CCN(Cc2cccs2)CC3)c1	-18.81
CC(C)COC[C@@H]1CC[C@H]2[C@H](CCN2C(=O)c2ccncc2F)O1.O=C(O)C(F)(F)F	-34.7
NC(=O)CN1CCCC1c1csc(Nc2cnccn2)n1 (stereo unspecified)	58.45
CCCc1nc(NCCc2ccccc2)c2c(n1)c(C)nn2CC	91.68
CSCCC1c2nc[nH]c2CCN1Cc1ccccc1C(F)(F)F (stereo unspecified)	-11.51
COCCN(C)C1COC2(CCN(Cc3cccc(F)c3)CC2)C1.O=C(O)C(F)(F)F.O=C(O)C(F)(F)F (stereo unspecified)	-38.12

SMILES	Percent Effect [%]
Cc1[nH]/c(=N\C(=O)c2csc(NC3CCCC3)n2)sc1C	101.9
CC1CN(C)CCN1C(=O)c1cnc2c(cnn2C2CCCC2)c1 (stereo unspecified)	-19.82
CCOCC(=O)Nc1nccn1Cc1ccc(Br)cc1	106.8
Cc1nc(C(=O)N[C@H]2COC[C@@H]2N2CCCCC2)cs1	-0.7621
CCc1n[nH]c(C2CN(Cc3ncc(CC)o3)CCO2)n1 (stereo unspecified)	-30.6
O=C(CN1CCOC(CNc2cccnn2)C1)NCc1ccccn1 (stereo unspecified)	-12.01
CCc1nnc(Nc2cccc(C3CCN(S(=O)(=O)N(C)C)CC3)n2)s1	-4.928
OCC1CCN(c2ccc(NCc3ccsc3)nc2)CC1	11.8
Cn1ccnc1CN1CCCCC1c1nc(-c2ccccc2)no1 (stereo unspecified)	51.73
c1csc(N2CCCN(Cc3noc(C4CC4)n3)CC2)n1	-6.96
O=C(O)C(F)(F)F.O=C(O)C(F)(F)F.O=C1[C@H]2CN(Cc3ccccc3)C[C@H]2CN1CCN1CCCC1	1.586
CN(C)S(=O)(=O)NCc1cccnc1Oc1ccccc1F	7.179
CN(C)CCCNCCC(c1ccccc1)C1CCOC(C)(C)C1.O=C(O)C(=O)O (stereo unspecified)	21.84
O=C(O)C(F)(F)F.O=C(c1ccc(F)cc1)N1CC[C@H]2[C@H]1CCN2CC1CC1	-18.24
Cc1ccc(N2CC[C@@H]3[C@@H]2CCN3Cc2ccsc2)nn1.O=C(O)C(F)(F)F.O=C(O)C(F)(F)F	-10.53
c1ccc(CO[C@H]2C[C@@H]3CN(Cc4cccnc4)C[C@@H]3C2)cc1	-10.82
CC(C)Oc1ncnc2c1CCN(Cc1cccs1)CC2	17.98
CCCn1nc(C)c(-c2cncn2CCN(C)C2CCCC2)c1C.Cl	7.382
CCn1c(CN(C)C)nnc1C1CCN(c2nccc(NC)n2)CC1	-31.54
O=C(O)C(F)(F)F.O=C(c1cccs1)N1C[C@@H]2OCCN(CC3CCCO3)[C@@H]2C1 (stereo partly specified)	-25.16
Cc1ccc2c(c1)C(NCc1ccccn1)CC2 (stereo unspecified)	89.07
CC(C)C(=O)N(C)Cc1nc(N2CCCC2)ncc1-c1ccncc1.Cl	19.59
O=C(O)C(F)(F)F.O=C(c1ccc(F)cc1)N1C[C@@H]2CCN(c3cccnc3)C[C@@H]2C1	-7.242

SMILES	Percent Effect [%]
CC(O)c1cccc(Nc2nc(NCCO)c3ccccc3n2)c1 (stereo unspecified)	10.04
CCOc1ccc2nc(CN3CCOC(CN)C3)ccc2c1 (stereo unspecified)	16.64
O=C(O)C(F)(F)F.O=C(O)C(F)(F)F.O=C1C[C@H]2[C@@H](CCN2C(=O)Cc2ccsc2)N1Cc1cccnc1	-3.092
O=C(CN1C[C@H]2CC[C@@H]1CN(Cc1ccccn1)C2)Nc1ccccc1	12.62
Cc1nc(CN2CCC3(CCCN(Cc4ccoc4)C3)C2=O)cs1.O=C(O)C(F)(F)F.O=C(O)C(F)(F)F (stereo unspecified)	-16.93
Cc1cc(CN2CC[C@H]3C(=O)N(c4ccccc4)CCO[C@H]3C2)no1.O=C(O)C(F)(F)F	-6.692
CNC(=O)C1Cn2ccnc2C2(CCN(Cc3cccnc3)CC2)O1.O=C(O)C(F)(F)F.O=C(O)C(F)(F)F.O=C(O)C(F)(F)F (stereo unspecified)	-3.867
O=C(CS(=O)(=O)c1ccc(Cl)cc1)NC1CCCc2ccccc21 (stereo unspecified)	17.58
O=C(O)CC(O)(CC(=O)O)C(=O)O.O[C@@]1(c2ccccn2)CC[C@H]2CN(Cc3ccccn3)C[C@H]21	3.038
CCc1nc(CN2CCCN(C(=O)COCC3CC3)CC2)cs1	155.1
CNC(=O)[C@H]1C[C@@H]2CN(Cc3ccc(C)cc3)C[C@H]1O2.O=C(O)C(F)(F)F	33.5
O=C(NC1CCC1)[C@H]1C[C@@H]2CN(CC3CC3)C[C@H]1O2.O=C(O)C(F)(F)F	18.28
c1cc(-c2nc3c(c(NCCn4ccnn4)n2)CCNCC3)ccn1	-28.7
Cc1ccc(NC(=O)NC(C)Cn2cccn2)cc1 (stereo unspecified)	0.5452
CC(C)CCN1C2(CCN(Cc3nccs3)C2)c2ccccc2S1(=O)=O.O=C(O)C(F)(F)F (stereo unspecified)	47.98
O=C(c1cnc(-c2noc3cc(N4CCCC4)ccc23)s1)N1CCCC1	-6.808
CCOCC1CN(Cc2ccccn2)Cc2nn(CC3CC3)cc21.O=C(O)C(F)(F)F.O=C(O)C(F)(F)F (stereo unspecified)	-24.37
Cn1ccc(C(=O)N2CCCC(c3cc(O)n(C)n3)C2)n1 (stereo unspecified)	-7.619
CCn1c(NCc2ccccn2)nc2c(C)nn(C)c2c1=O	-10.12
CCc1cc(C(F)(F)F)n2nc(C3CCCN3C3CCSCC3)cc2n1.O=C(O)CC(O)(CC(=O)O)C(=O)O (stereo unspecified)	5.555
c1ccc2c(c1)CCN(c1nc(-c3ccncc3)nc3c1CCNC3)C2	105.2
COCCN1CCc2ncnc(NC(C)C)c2CC1.O=C(O)C(F)(F)F	-1.499
CCN1CCc2nc(N3CCOCC3)nc(NC(C)C)c2C1	8.22

SMILES	Percent Effect [%]
Cc1cc(Nc2ncccn2)nc(C2CCCN(CCO)C2)n1 (stereo unspecified)	17.06
CCCc1cncnc1N1CCC(NCc2ccncc2)CC1	4.573
O=C(NCCc1ccccc1)NCC(O)c1cccs1 (stereo unspecified)	20.6
Clc1ccc(OCCNC2(c3ccc(Br)cc3)CCOCC2)cc1	73.72
c1nnc(Nc2cncc(C3CCCN3CC3CC3)n2)s1 (stereo unspecified)	103.4
Cc1cccc(CN2CCc3nnc(CN4CCCC4=O)n3CC2)n1.O=C(O)C(F)(F)F	-34.57
COC1CN(C(=O)CC(C)(C)C)CCC(=O)N(C)c2ccccc21 (stereo unspecified)	48.93
Cl.O[C@@H]1CN(Cc2ccc(F)c(F)c2)CC[C@H]1NCc1ccccn1	-13.15
Cc1nn(C)c2nc(-c3ccccn3)nc(NC[C@@H]3CCCO3)c12	93.55
CCn1c(CN(C)Cc2csc(C)n2)nc2cc(F)ccc21	69.38
CCOCC1CN(Cc2ccc(F)cc2)Cc2nn(C)cc21.O=C(O)C(F)(F)F (stereo unspecified)	-29.18
O=C(O)C(F)(F)F.c1cnc(N2CCC3(CC2)CN(CC2CC2)c2ccccc23)nc1	54.56
Cc1nc(N2CCOCC2)nc2c1CCN(Cc1nccn1C)CC2.O=C(O)C(F)(F)F	-4.986
NC[C@H]1CC[C@H](C(NC(=O)c2cccc(F)c2)c2ccccn2)CC1 (stereo partly specified)	107.2
COc1ccnc(N2Cc3cnc(C(C)(C)C)nc3C2)n1	14.25
CC(CCSc1ccccc1)N1CCN(C(=O)c2ccccc2O)CC1 (stereo unspecified)	35.88
O=C(CN1CCCCC1Cn1cncn1)Nc1ccncc1 (stereo unspecified)	-9.468
Cc1ccc2c(c1)OCCCC2NC1CCN(C)CC1 (stereo unspecified)	11.02
Cn1cc(CN2CCCC23CCN(C(=O)c2ccncc2)CC3)cn1.O=C(O)C(F)(F)F	-22.55
Cl.c1cnc(Nc2cncc(C3CCCN3)n2)cn1 (stereo unspecified)	54.88
CN(C)c1ncnc2c1CCN(CC1CCCC1)CC2.O=C(O)C(F)(F)F	2.211
CCc1cnc(N2CCC3(CCN(Cc4cccc(C)c4)C3=O)C2)nc1 (stereo unspecified)	-25.62
